# Among all 39,000 compounds or so, about 3,300 (8.5%) were called active. The full list was thinned out, with actives kept by preference.
# System: HepG2
# Test: cytotoxicity call (relative viability < 0.9)
# Conditions: 10 µM
row,SMILES,cytotoxicity call
1,C[C@@H]1CN([C@@H](C)CO)C(=O)c2cc(NC(=O)CCC(F)(F)F)ccc2O[C@@H](C)CCCCO[C@H]1CN(C)C(=O)Nc1ccc(C(F)(F)F)cc1,inactive
2,O=C(Nc1ccccc1C(=O)O)c1nnc[nH]1,inactive
3,C[C@@H]1CN([C@@H](C)CO)C(=O)Cc2cc(NC(=O)Nc3ccc(F)cc3)ccc2O[C@@H]1CN(C)S(=O)(=O)c1cn(C)cn1,inactive
4,CCN1[C@H](C(=O)NCCc2cn(C)cn2)[C@@H](CO)[C@@H]2Cn3c(ccc(-c4ccncc4)c3=O)[C@@H]21,inactive
5,C[C@@H]1CN([C@@H](C)CO)C(=O)c2cc(NS(=O)(=O)c3ccc(Cl)cc3)ccc2O[C@@H]1CN(C)Cc1ccc(Cl)c(Cl)c1,active
6,C[C@@H]1CN([C@@H](C)CO)C(=O)c2cc(NS(=O)(=O)c3ccc(Cl)cc3)ccc2O[C@@H](C)CCCCO[C@@H]1CN(C)Cc1ccc2c(c1)OCO2,inactive
7,NC(=S)c1ccc(-n2cncn2)nc1,inactive
8,COc1ccc(CN(C)C[C@@H]2OCCCC[C@H](C)Oc3ccc(NC(=O)Nc4ccc(OC)cc4)cc3C(=O)N([C@H](C)CO)C[C@@H]2C)cc1,inactive
9,C[C@@H]1CCCCO[C@H](CN(C)C(=O)CCC(F)(F)F)[C@@H](C)CN([C@@H](C)CO)C(=O)c2cc(NC(=O)Cc3ccccc3)ccc2O1,inactive
10,CC(C)NC(=O)Nc1ccc2c(c1)C(=O)N([C@@H](C)CO)C[C@@H](C)[C@@H](CN(C)Cc1ccc(C(F)(F)F)cc1)OCCCC[C@@H](C)O2,active
11,COCC#Cc1cnc2c(c1)C(=O)N([C@@H](C)CO)C[C@H](C)[C@H](CN(C)C(=O)c1cnccn1)O2,inactive
12,C[C@@H]1CCCCO[C@@H](CN(C)S(=O)(=O)c2ccc(Cl)cc2)[C@@H](C)CN([C@@H](C)CO)C(=O)c2cc(NC(=O)Nc3cccc4ccccc34)ccc2O1,active
13,C[C@@H]1CCCCO[C@H](CN(C)C(=O)Nc2ccccc2)[C@H](C)CN([C@@H](C)CO)C(=O)c2cc(NC(=O)Nc3ccc(C(F)(F)F)cc3)ccc2O1,inactive
14,C[C@@H]1CN([C@H](C)CO)C(=O)c2cc(C#CC3CCCC3)cnc2O[C@H]1CN(C)S(=O)(=O)c1cccc(F)c1,inactive
15,C[C@H](CO)N1C[C@H](C)[C@H](CN(C)C(=O)Nc2ccc(C(F)(F)F)cc2)Oc2ccc(NC(=O)Cc3cn(C)c4ccccc34)cc2C1=O,inactive
16,CCOC(=O)/C=C/C(=O)N1CCC=CC1=O,active
17,C[C@H]1CN([C@@H](C)CO)C(=O)c2cc(NS(C)(=O)=O)ccc2O[C@@H]1CN(C)S(=O)(=O)c1ccc(Cl)cc1,active
18,CCCNC(=O)N(C)C[C@H]1Oc2cc(C#Cc3cccc(F)c3)ccc2S(=O)(=O)N([C@H](C)CO)C[C@H]1C,inactive
19,COC1=CC(=O)C(O)=CC1=CC=Cc1ccccc1,active
20,CO[C@@H]1CN(C)C(=O)c2ccc(NS(=O)(=O)c3ccccc3)cc2OC[C@H](C)N(C(=O)NC(C)C)C[C@@H]1C,inactive

row,SMILES,cytotoxicity call
1,C[C@H](CO)N1C[C@H](C)[C@@H](CN(C)C(=O)Cc2ccccc2)OCCCC[C@H](C)Oc2ccc(NC(=O)NC3CCCCC3)cc2C1=O,inactive
2,C[C@H](CO)N1C[C@H](C)[C@@H](CN(C)CC2CCCCC2)Oc2ccc(NC(=O)Nc3cccc4ccccc34)cc2C1=O,inactive
3,C[C@H]1CN([C@@H](C)CO)C(=O)c2cc(NC(=O)CCCCCC(=O)Nc3ccccc3N)ccc2O[C@@H]1CN(C)C(=O)Nc1ccc(F)cc1,inactive
4,CCc1nc2ccc(C(=O)Nc3ccc4c(c3)OCC(=O)N4)cn2c1N(CC)Cc1cccc(Br)c1,inactive
5,CC(C)N1C[C@H](C)[C@@H](CN(C)Cc2ccc(Oc3ccccc3)cc2)Oc2c(NC(=O)c3ccncc3)cccc2C1=O,inactive
6,Cc1nc2ccccc2n1Cc1ccc(Cl)cc1,active
7,CC(C)NC(=O)N(C)C[C@@H]1Oc2cc(C#Cc3ccccn3)ccc2S(=O)(=O)N([C@@H](C)CO)C[C@H]1C,inactive
8,COc1ccc(/C=C2/NC(=O)NC2=O)cc1,inactive
9,Cl.Cl.NCCNCCNCCN,inactive
10,C[C@@H]1CCCCO[C@@H](CN(C)Cc2ccc3c(c2)OCO3)[C@@H](C)CN([C@H](C)CO)C(=O)c2cc(NC(=O)Nc3ccc4c(c3)OCO4)ccc2O1,inactive
11,C[C@@H]1CN([C@H](C)CO)S(=O)(=O)c2ccc(C#Cc3ccncc3)cc2O[C@H]1CN(C)C(=O)Nc1ccc2c(c1)OCO2,inactive
12,COc1cccc(S(=O)(=O)N(C)C[C@@H]2Oc3c(NC(=O)Nc4cccc5ccccc45)cccc3C(=O)N([C@@H](C)CO)C[C@H]2C)c1,active
13,C[C@H](CO)N1C[C@H](C)[C@H](CN(C)CC2CCCCC2)Oc2c(NC(=O)Nc3ccc(F)cc3)cccc2C1=O,inactive
14,Cc1ccc(N2CCC[C@]3(CCNC3=O)C2)nn1,inactive
15,C[C@@H]1CN([C@@H](C)CO)C(=O)c2cccc(NC(=O)c3ccncc3)c2O[C@@H]1CN(C)Cc1ccc(-c2ccccc2)cc1,inactive
16,COc1ccc(S(=O)(=O)Nc2ccc3c(c2)C(=O)N([C@H](C)CO)C[C@@H](C)[C@@H](CN(C)Cc2ccc(Cl)c(Cl)c2)O3)cc1,inactive
17,CCOC(=O)/C=C(C)/C=C/C=C(C)/C=C/c1c(C)cc(OC)c(C)c1C,inactive
18,CC(C)NC(=O)N(C)C[C@H]1Oc2cc(C#Cc3cccc(F)c3)ccc2S(=O)(=O)N([C@H](C)CO)C[C@H]1C,inactive
19,CC(C)CC#Cc1ccc2c(c1)O[C@@H](CN(C)C(=O)c1cccnc1)[C@H](C)CN([C@H](C)CO)S2(=O)=O,inactive
20,C[C@@H]1CCCCO[C@H](CN(C)C(=O)Nc2cccc3ccccc23)[C@H](C)CN([C@H](C)CO)C(=O)c2cc(NS(=O)(=O)c3cn(C)cn3)ccc2O1,active

row,SMILES,cytotoxicity call
1,CNC[C@@H]1OCCCC[C@@H](C)Oc2ccc(NC(=O)CCCN(C)C)cc2C(=O)N([C@H](C)CO)C[C@H]1C,inactive
2,COc1ccc(COC[C@]23NC(=O)N[C@H](c4ccccc4O2)[C@H]3COC(=O)NCCCCCC(=O)NO)cc1,inactive
3,N#CCCn1nc2c(c1N)CCC2,inactive
4,C[C@@H]1CN([C@@H](C)CO)C(=O)c2cc(NC(=O)Nc3cccc4ccccc34)ccc2O[C@@H](C)CCCCO[C@@H]1CN(C)Cc1ccncc1,inactive
5,COc1ccc(S(=O)(=O)N(C)C[C@H]2OCCCC[C@@H](C)Oc3ccc(NS(C)(=O)=O)cc3C(=O)N([C@H](C)CO)C[C@@H]2C)cc1,inactive
6,COc1cc2c(cc1OC)C1C(=O)c3ccc4c(c3OC1CO2)C=CC(C)(C)O4 (stereo not given),active
7,C[C@H](CO)N1C[C@H](C)[C@H](CN(C)S(=O)(=O)c2cccs2)Oc2ncc(-c3ccc(F)cc3)cc2C1=O,inactive
8,Cc1noc(C)c1NC(=O)N(C)C[C@H]1Oc2c(NS(=O)(=O)c3cn(C)cn3)cccc2C(=O)N([C@@H](C)CO)C[C@@H]1C,inactive
9,Cc1noc(C)c1NC(=O)N(C)C[C@@H]1OCCCC[C@@H](C)Oc2ccc(NC(=O)C3CCCCC3)cc2C(=O)N([C@H](C)CO)C[C@H]1C,inactive
10,COc1ccc(NC(=O)Nc2cccc3c2O[C@@H](CN(C)Cc2ccc(C(=O)Nc4ccccc4N)cc2)[C@@H](C)CN([C@@H](C)CO)C3=O)cc1,inactive
11,COc1cccc(-c2ccc3n(c2=O)C[C@H]2[C@H](CO)[C@@H](C(=O)NCC4CC4)[C@@H]3N2S(C)(=O)=O)c1,inactive
12,C[C@@H]1CCCCO[C@H](CN(C)S(=O)(=O)c2ccc(Cl)cc2)[C@@H](C)CN([C@H](C)CO)C(=O)c2cc(NC(=O)CCC(F)(F)F)ccc2O1,inactive
13,Cc1ccc(S(=O)(=O)Nc2cccc3c2O[C@@H](CN(C)Cc2ccc(-c4ccccc4)cc2)[C@@H](C)CN([C@H](C)CO)C3=O)cc1,active
14,O=C(CN1CCOCC1)N[C@@H]1CC[C@H](CCNC(=O)Nc2cc(F)ccc2F)O[C@@H]1CO,inactive
15,C[C@@H]1CCCCO[C@H](CN(C)S(=O)(=O)c2ccccc2)[C@@H](C)CN([C@@H](C)CO)C(=O)c2cc(NC(=O)Nc3ccc(C(F)(F)F)cc3)ccc2O1,inactive
16,CNC[C@@H]1OCCCC[C@@H](C)Oc2ccc(NC(=O)c3ccncc3)cc2C(=O)N([C@@H](C)CO)C[C@H]1C,inactive
17,COc1ccc(NC(=O)N2CCCCN3[C@H](CN(C)C(C)=O)[C@H](c4ccc(C#Cc5ccccc5)cc4)[C@@H]3C2)cc1,active
18,CO[C@@H]1CN(C)C(=O)c2cc(NS(=O)(=O)c3cn(C)cn3)ccc2OC[C@H](C)N(CC2CC2)C[C@@H]1C,inactive
19,OC[C@H]1CN(Cc2ccccc2)CCO1,inactive
20,COc1cc2nc(N3CCN(C(=O)C4CCCO4)CC3)nc(N)c2cc1OC.Cl (stereo not given),active

# — the antibiotic and cytotoxicity screens of Wong et al. (2023)
